USP17 block = inhibitors of human USP17 deubiquitinase; Ubiquitin carboxyl-terminal hydrolase 17-like protein 5 (Homo sapiens), A8MUK1; purified USP17, Ub-rhodamine cleavage fluorescence, 3 h; inhibition, % at 50 µM; 47,000 tested, 6.5% active
USP8 inh = inhibitors of human USP8 deubiquitinase. purified USP8, Ub-rhodamine cleavage fluorescence, 30 min. inhibition, % at 20 µM. 47,000 tested, 4.2% active. AID 1645853, 2021
USP28 block = inhibitors of human USP28 deubiquitinase; purified USP28, Ub-rhodamine cleavage fluorescence, 30 min; AID 1645857, 2021; inhibition, % at 25 µM; Ubiquitin carboxyl-terminal hydrolase 28 (Homo sapiens), Q96RU2; 47,000 tested, 3% active
USP30 block = inhibitors of human USP30 deubiquitinase | AID 1645860, 2021 | inhibition, % at 25 µM | purified USP30, Ub-rhodamine cleavage fluorescence | Ubiquitin carboxyl-terminal hydrolase 30 (Homo sapiens), Q70CQ3 | 47,000 tested, 5.3% active
Target sequence (Q70CQ3 whole entry, looked up): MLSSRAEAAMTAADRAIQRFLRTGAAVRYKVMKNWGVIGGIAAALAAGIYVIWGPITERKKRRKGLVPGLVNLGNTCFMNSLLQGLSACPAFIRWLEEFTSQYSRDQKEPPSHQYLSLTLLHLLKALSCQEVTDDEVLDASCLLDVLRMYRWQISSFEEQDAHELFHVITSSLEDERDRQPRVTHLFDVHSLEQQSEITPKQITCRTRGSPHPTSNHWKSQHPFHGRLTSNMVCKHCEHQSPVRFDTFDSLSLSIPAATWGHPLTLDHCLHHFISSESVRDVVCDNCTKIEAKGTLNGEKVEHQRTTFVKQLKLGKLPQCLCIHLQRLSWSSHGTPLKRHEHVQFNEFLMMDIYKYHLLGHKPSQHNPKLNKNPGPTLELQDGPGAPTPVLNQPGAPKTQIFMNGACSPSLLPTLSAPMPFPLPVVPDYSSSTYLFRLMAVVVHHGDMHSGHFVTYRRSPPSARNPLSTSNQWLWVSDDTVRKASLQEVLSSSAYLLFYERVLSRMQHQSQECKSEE
* marks the source's active call; other numbers are inactive results; / = no result given. This is a sample that favours compounds with a hit; in the whole collection about 14% have one here. Rule as the data show it: active = inhibition above about 30%; inactive = the rest.

SMILES	USP17 block	USP8 inh	USP28 block	USP30 block
CC(=O)N1c2ccccc2NC2=C(C(=O)CC(c3ccco3)C2)C1c1ccc(Cl)cc1 (stereo not given)	18	43*	-6	-56
Cc1ccc(C)c(C(=O)COc2ncnc3scc(-c4ccccc4)c23)c1	2	8	-2	-21
COc1ccccc1C(=O)NCc1nnc(SCC(=O)Nc2cccc(C)c2C)n1C	18	-6	1	12
CC(CCc1ccccc1)NC(=O)COc1ccc(Cl)c(Cl)c1 (stereo not given)	25	17	31*	27
Cc1nc(SCC(=O)Nc2ccc(C)c(Cl)c2)c2oc3ccccc3c2n1	44*	1	11	39*
CN(C(=O)COc1ccc(-n2cnnn2)cc1)C(c1ccccc1)c1ccccc1	13	7	18	36*
Cn1c(N2CCCCCC2)nc2c1c(=O)n(Cc1ccc(Cl)cc1)c(=O)n2C	2	-11	11	39*
COc1ccc(-c2c(C)noc2NC(C)=O)cc1S(=O)(=O)N1CCC(C)CC1	5	14	-8	5
COc1ccc(NC(=O)[C@H](C)NC(=O)c2cc3c(OC)cccc3[nH]2)cc1Cl	86*	98*	74*	70*
COc1cccc2c(C)nc(NC3=NCN(CCc4ccccc4)CN3)nc12	0	11	15	33*
C=C1C[C@@]23CCC4[C@@](C)(CCC[C@@]4(C)C(=O)O[C@@H]4O[C@H](CO)[C@@H](O)[C@H](O)[C@H]4O)C2CC[C@]1(O[C@H]1O[C@H](CO)[C@@H](O)[C@H](O)[C@H]1O[C@@H]1O[C@H](CO)[C@@H](O)[C@H](O)[C@H]1O)C3 (stereo not given in full)	-2	-5	-1	5
CN1CCN(C(=O)CN2C(=O)C3CCCCN3c3ccc(C(=O)N4CCCC4)cc32)CC1 (stereo not given)	-36	-12	-36	-142
CCOc1ccc2nc(-n3nc(C)c4c3NC(=O)CC4c3cc(C)sc3C)sc2c1 (stereo not given)	2	4	3	36*
COc1cccc(NC(=O)c2c(-c3ccc(C)cc3)c3c4n(c(-c5ccc(C)cc5)cn24)CCCC3)c1	-8	-12	-20	-158
Cc1ccc(-n2ccn3c(CCC(=O)NCc4ccco4)nnc3c2=O)cc1C	6	-34	8	14
CC(C)OCCCN1C(=O)C2C(C(=O)Nc3ccc(Oc4ccccc4)cc3)C3C=CC2(O3)C1C(=O)NC1CCCCC1 (stereo not given)	51*	8	18	13
CCc1ccc(C(=O)COC(=O)c2cccnc2Nc2cccc(C(F)(F)F)c2)cc1	-9	-2	-13	-7
Cc1ccc(CNC(=O)CCc2nnc3c(=O)n(-c4ccc(C)c(C)c4)ccn23)cc1	32*	41*	33*	40*
CC1=C(C(=O)Nc2ccccc2)C(c2cccc(OCc3ccc(F)cc3)c2)n2ncnc2N1 (stereo not given)	-11	-11	-5	1
O=C1NC2(CCN(S(=O)(=O)c3ccc(F)c(Cl)c3)CC2)Nc2ccccc21	50*	4	-7	-2
CCCCCC(=O)N1c2ccccc2NC2=C(C(=O)CC(c3ccc(C(C)(C)C)cc3)C2)C1c1ccncc1 (stereo not given)	74*	2	28	25
C1=CCC(CN(CCCn2ccnc2)Cc2cnc[nH]2)CC1 (stereo not given)	0	32*	-2	6
O=C(NCCc1cccnc1)c1nc2c(s1)CCCN2C(=O)C1CC1	4	-16	21	18
O=C1[C@H]2Cc3c([nH]c4ccccc34)CN2C(=O)CN1Cc1ccc(F)cc1	-2	-1	0	-16
CCN1CCN(c2ccc(C(=O)OC)cc2NC(=O)/C=C/c2cc(Br)ccc2OC)CC1	4	14	4	-4
SMILES	USP17 block	USP8 inh	USP28 block	USP30 block
COc1cccc(N2CC(=O)Nc3c(oc4nc(-c5ccccc5)cc(C)c34)C2=O)c1	3	32*	4	37*
O=C(NCCn1cc(SCC(=O)N2CCOCC2)c2ccccc21)c1ccc(Cl)cc1Cl	-4	-217	-1	4
Cc1cccc(NC(=O)Nc2ccc(C)n(CC(=O)Nc3ccc(C)c(C)c3)c2=O)c1	-8	74*	-3	-14
Cc1noc2nc(C)n(CC(=O)NCC(C)c3ccccc3)c(=O)c12 (stereo not given)	3	0	1	-3
CCc1cc(OCC(=O)NC(c2ccccc2)c2ccccc2)ccc1Cl	19	23	4	8
CC(C)c1ccc(N2CCN(CC3CCCCO3)C2=O)cc1 (stereo not given)	9	1	12	15
O=C(COc1ncnc2ccccc12)Nc1ccc2c(c1)OC1(CCCC1)O2	60*	58*	26	10
CN1C(=O)COc2cc(-c3noc(C(=O)NCC4CCCO4)n3)ccc21 (stereo not given)	-3	-2	-4	8
COc1cc(NC(=O)c2ccc3c(c2)OCO3)ccc1-c1cc2ccccc2oc1=O	47*	69*	43*	-19
COC(=O)c1cc(NC(=O)Nc2ccccc2C(F)(F)F)ccc1N1CCOCC1	0	-10	4	-7
O=C1CC(c2ccc(Cl)cc2)n2nc(NC(=O)c3ccc4c(c3)OCO4)nc2N1 (stereo not given)	6	-62	-4	1
O=C(c1cccc2c1OCCCO2)N1CCSCC1	8	2	3	7
CCNC(=O)c1ccc(N2CCNCC2)c(NS(=O)(=O)c2cc(C)c(C)cc2C)c1	5	46*	7	10
Cc1nc(SCC(=O)Nc2cccc(Cl)c2)c2sc3nc4c(cc3c2n1)COC(C)(C)C4	34*	0	15	32*
COc1cccc(C(=O)Nc2ccc(-n3c(C)nc4ncccc4c3=O)cc2)c1	-7	-46	-3	1
Cc1ccc(Cn2c(C(=O)O)c(CNCc3cccc(Cl)c3)c3ccc(C)cc32)cc1	13	-7	33*	43*
Cc1ccc(NC(=O)CC2Nc3ccccc3NC2=O)cc1[N+](=O)[O-] (stereo not given)	41*	66*	14	49*
O=[N+]([O-])c1ccc(N2CCCC2)c(CO)c1	-9	-67	10	-47
COc1ccccc1OCc1ccc(C(=O)Nc2ccc(F)cc2C)cc1	53*	0	-2	13
COc1ccc(CNC(=O)COc2ccccc2-c2nnc(-c3ccccc3)o2)cc1	-6	-18	-4	-17
CC1OC2CC(=O)OC2C2=C1C(=O)c1c(O)cccc1C2=O (stereo not given)	94*	1	56*	-3
COc1ccc(-c2nc(NC(=O)Cc3ccccc3OC)sc2C)cc1	6	5	10	-9
CCn1c(CN(C)c2ccccc2)nc2cc(S(=O)(=O)N3CCOCC3)ccc21	-4	-7	-2	-46
O=C(O)CC(NC(=O)CSc1ccccc1)c1ccc(Cl)cc1 (stereo not given)	13	-20	22	26
COc1cccc(CNC(=O)c2ccc(Cn3cncn3)cc2)c1	8	5	7	29
COc1ccc(OCCn2c(C3CC(=O)N(C)C3)nc3ccccc32)cc1 (stereo not given)	0	23	10	11
CSc1ccc(CNC(=O)CC2CCN(S(=O)(=O)c3ccc(C)cc3)CC2)cc1	21	22	30*	50*
O=C(CC(O)(CC(=O)NC(CCCCN(O)C(=O)/C=C/c1ccccc1)C(=O)O)C(=O)O)NC(CCCCN(O)C(=O)/C=C/c1ccccc1)C(=O)O (stereo not given)	-117	-45	-26	-101
O=C(O)[C@H](Cc1ccccc1)Nc1ncnc2c1oc1ccccc12	9	8	4	13
Cc1ccc(-c2nnc(-n3ncc(C#N)c3N)c3ccccc23)cc1C	62*	0	12	0

High-throughput results from PubChem.
